PubChem BioAssay AID1159580 (chemical genetic matrix, 2015)
Several values for one entry are separate records, joined by “and”; a condition that tells them apart may be missing. Equal values may be shown once. The whole screen tested about 5,500 compounds, of which about 2,000 (36%) were called active. Another 18% or so got no clear call; they are omitted. Cut-off read from the data, not from the text of the source: active = normalized growth mostly below about 0.91 (no sharp cut-off); inconclusive = no clear call, values can overlap the other calls; inactive = mostly above about 0.92. The list shows a part of the results.

Test: chemical genetic growth profiling, strain panel (AID 1159580);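 note: tested at 20 µM; growth read once vehicle control cultures reached saturation at 30 °C; 1 = growth at the plate median or of vehicle wells; lower values mean less growth of the strain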
Details: S. cerevisiae deletion strains, growth OD

Measured: normalized growth

COC(=O)C(C)c1ccc(C(=O)c2cccs2)cc1 (stereo unspecified)
inactive: locus YAL013W, strain DEP1, active compounds read low 0.998 | locus YAL021C, strain ccr4, active compounds read low 1.01 | locus YAL026C, strain drs2, active compounds read low 0.988 | locus YAL030W, strain snc1, active compounds read low 1.01 | locus YBL061C, strain skt5, active compounds read low 1.01 | locus YBR009C, strain hhf1, active compounds read low 1 | locus YBR021W, strain FUR4, active compounds read low 0.971 | locus YBR023C, strain chs3, active compounds read low 1.01 | locus YBR171W, strain sec66, active compounds read low 1.01 | locus YBR229C, strain ROT2, active compounds read low 0.998 | locus YBR231C, strain swc5, active compounds read low 1.02 | locus YBR279W, strain paf1, active compounds read low 1 | locus YCL011C, strain gbp2, active compounds read low 1 | locus YCL016C, strain dcc1, active compounds read low 1 | locus YCL029C, strain bik1, active compounds read low 0.96 | locus YCL061C, strain MRC1, active compounds read low 1.01 | locus YCL069W, strain vba3, active compounds read low 1.01 | locus YCR088W, strain abp1, active compounds read low 1 | locus YDL005C, strain med2, active compounds read low 1.01 | locus YDL035C, strain GPR1, active compounds read low 0.957 | locus YDL040C, strain nat1, active compounds read low 1.01 | locus YDL074C, strain BRE1, active compounds read low 0.981 | locus YDL101C, strain DUN1, active compounds read low 1.01 | locus YDL134C, strain PPH21, active compounds read low 0.996 | locus YDL185W, strain tfp1, active compounds read low 0.939 | locus YDL192W, strain arf1, active compounds read low 0.951 | locus YDR001C, strain nth1, active compounds read low 1.02 | locus YDR069C, strain doa4, active compounds read low 1.02 | locus YDR101C, strain arx1, active compounds read low 0.975 | locus YDR137W, strain rgp1, active compounds read low 1 | locus YDR150W, strain NUM1, active compounds read low 0.985 | locus YDR159W, strain sac3, active compounds read low 1.02 | locus YDR162C, strain NBP2, active compounds read low 0.998 | locus YDR195W, strain ref2 0.993 | locus YDR297W, strain sur2, active compounds read low 1.01 | locus YDR334W, strain swr1, active compounds read low 1.01 | locus YDR335W, strain msn5, active compounds read low 0.997 | locus YDR388W, active compounds read low 0.973 | locus YDR392W, strain spt3, active compounds read low 0.999 | locus YDR502C, strain sam2, active compounds read low 0.959 | locus YEL003W, strain gim4, active compounds read low 1.01 | locus YEL037C, strain rad23, active compounds read low 1 | locus YEL061C, strain CIN8 (second series), active compounds read low 1.01 | locus YEL061C, strain CIN8, active compounds read low 0.991 | locus YER015W, strain faa2, active compounds read low 1.01 | locus YER016W, strain bim1, active compounds read low 1 | locus YER110C, active compounds read low 0.955 | locus YER111C, strain swi4, active compounds read low 1.01 | locus YER155C, strain BEM2 (second series), active compounds read low 1.01 | locus YER155C, strain BEM2, active compounds read low 0.997 | locus YER167W, strain BCK2, active compounds read low 0.956 | locus YFR010W, strain ubp6, active compounds read low 1.01 | locus YGL078C, strain dbp3, active compounds read low 0.968 | locus YGL167C, strain pmr1, active compounds read low 1.01 | locus YGL173C, strain kem1, active compounds read low 1.02 | locus YGL227W, strain vid30, active compounds read low 1.01 | locus YGL240W, strain doc1, active compounds read low 1 | locus YGL248W, strain PDE1, active compounds read low 0.998 | locus YGL253W, strain hxk2, active compounds read low 1 | locus YGR078C, strain PAC10, active compounds read low 0.995 | locus YGR135W, strain pre9, active compounds read low 0.946 | locus YGR229C, strain SMI1, active compounds read low 0.96 | locus YGR252W, strain gcn5, active compounds read low 0.934 | locus YHR013C, strain ard1, active compounds read low 1.01 | locus YHR027C, strain rpn1, active compounds read low 1.01 | locus YHR030C, strain SLT2, active compounds read low 0.991 and 0.936 | locus YHR079C, strain IRE1 (second series), active compounds read low 0.968 | locus YHR079C, strain IRE1, active compounds read low 0.949 | locus YHR094C, strain hxt1, active compounds read low 0.947 | locus YHR129C, strain ARP1, active compounds read low 0.999 | locus YHR142W, strain chs7, active compounds read low 0.991 | locus YHR200W, strain rpn10, active compounds read low 0.954 | locus YIL066C, strain RNR3, active compounds read low 0.977 | locus YIL073C, strain SPO22, active compounds read low 0.851 | locus YIR030C, strain dcg1, active compounds read low 0.957 | locus YJL092W, strain hpr5, active compounds read low 1 | locus YJL095W, strain BCK1 (second series), active compounds read low 1.01 | locus YJL095W, strain BCK1, active compounds read low 1.01 and 0.972 | locus YJL115W, strain asf1, active compounds read low 1.03 | locus YJL129C, strain trk1, active compounds read low 1.04 | locus YJL134W, strain LCB3, active compounds read low 0.991 | locus YJL154C, strain vps35, active compounds read low 1 | locus YJL164C, strain tpk1, active compounds read low 0.998 | locus YJL166W, strain qcr8, active compounds read low 1 | locus YJL168C, strain set2, active compounds read low 0.973 | locus YJL187C, strain SWE1 (second series), active compounds read low 1 | locus YJL187C, strain SWE1, active compounds read low 1.01 | locus YJR043C, strain POL32, active compounds read low 0.972 | locus YJR066W, strain TOR1, active compounds read low 0.982
active: locus YDR318W, strain mcm21, active compounds read low 0.907 | locus YGL086W, strain mad1, active compounds read low 0.92
